Measurements as given in PubChem BioAssay (NCI).
Compounds without any hit were thinned out: in the full panel of roughly 79,000, 15% have a hit. Unmarked numbers belong to inactive results. Calls of active or inactive are those of the source. No stated cut-off is given here; in the data, active means growth inhibition above about 70%; inactive means the rest.

How the values were obtained:
[1] = NCI Yeast Anticancer Drug Screen. Data for the rad50 strain (AID 155);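 further: 0% = growth of vehicle-only cultures of the same strain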; details: S. cerevisiae rad50 strain growth inhibition; at 50.0 µM; stronger effect = higher value
Method in brief: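 Readout: growth inhibition relative to vehicle-treated cultures. Compound exposure was carried out in a genetically defined yeast strain deficient in DNA damage repair.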

[2] = NCI Yeast Anticancer Drug Screen. Data for the mec2-1 strain (AID 157); details: S. cerevisiae mec2-1 strain, at 50.0 µM, stronger effect = higher value
Method in brief: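 Growth inhibition is read against vehicle-treated controls after compound exposure of the mec2-1 yeast strain, which is defective in DNA damage repair or cell cycle control.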

[3] = NCI Yeast Anticancer Drug Screen. Data for the sgs1 mgt1 strain (AID 161);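 further: 0% = growth of cultures given vehicle only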; details: S. cerevisiae sgs1 mgt1 strain, at 50.0 µM, stronger effect = higher value
Method in brief: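 Compounds are added to genetically altered yeast, and growth is compared with cultures given vehicle alone to give percent inhibition.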

[4] = NCI Yeast Anticancer Drug Screen. Data for the cln2 rad14 strain (AID 165);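 further: 0% = growth equal to vehicle treated cultures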; details: S. cerevisiae cln2 rad14 strain, at 50.0 µM, stronger effect = higher value
Method in brief: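 Growth inhibition, relative to vehicle-treated controls, is the read-out. The test organism is a yeast strain with defined genetic alterations, cln2 rad14.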

[5] = NCI Yeast Anticancer Drug Screen. Data for the bub3 strain (AID 167); details: S. cerevisiae bub3 mutant strain, at 50.0 µM, stronger effect = higher value
Method in brief: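 Readout: yeast growth inhibition, expressed relative to vehicle-only wells. The test organism is a mutant strain from a panel with lesions in DNA repair or checkpoint genes.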

[6] = NCI Yeast Anticancer Drug Screen. Data for the mlh1 rad18 strain (AID 175); details: S. cerevisiae mlh1 rad18 strain growth inhibition; at 50.0 µM; stronger effect = higher value
Method in brief: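 Cells of a genetically altered yeast strain, deficient in DNA damage repair, were treated with compound. Their growth was then compared with that of vehicle-treated cultures to give inhibition.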

Compound | growth inhibition [1] | growth inhibition [2] | growth inhibition [3] | growth inhibition [4] | growth inhibition [5] | growth inhibition [6]
COc1ccc(/C=N\O[Si](C)(C)C(C)(C)C)cc1O[Si](C)(C)C(C)(C)C | 31.9% | 17.2% | 21.9% | 5.05% | -3.25% | 15.8%
O=C(O)Cc1cc(=O)oc2cc(O)c(Cl)cc12 | 1.75% | -20% | -7.15% | 15.8% | 3.25% | -5.55%
CC(=O)OC12c3ccccc3C(c3ccccc31)C1C(=O)N(c3ccccn3)C(=O)C12 (stereo unspecified) | -23.6% | -7.4% | 5.9% | 3.35% | 9.9% | 5.6%
C=C(C)C(C)(C)n1[nH]c(=O)n(-c2ccccc2)c1=O | 13.2% | -0.05% | -0.3% | -23.1% | -13.4% | 0%
CCCCCCCCCCC(CO)CCCCCCCC (stereo unspecified) | -14.8% | 8.85% | 5.85% | -1.55% | -9.45% | 4%
NC(=O)C1C(=O)c2cccc3c2C1CCCC3 (stereo unspecified) | -11% | 9.85% | -5.6% | -31% | -11% | 20.7%
C[N+]1=C(/C=C/Nc2ccc(Cl)cc2)C(C)(C)c2ccccc21 | -2.35% | 6.2% | -10.4% | -2.55% | -1.8% | 9.5%
C=C1C(=O)C23CC1C[C@H](OC(C)=O)C2C1(C)C(OC(C)=O)C[C@H](O)C(C)(C)[C@H]1C(O)[C@@H]3OC(C)=O (stereo partly specified) | 9.8% | -3.85% | 3.25% | -2.95% | 24.1% | 20.3%
CCNc1nc(C)nc2c1cnn2C | 5% | 4.85% | -1.85% | -13.2% | 17.8% | -1%
Brc1cc2[nH]c(-c3ccccc3)c(Br)c2c(Br)c1Br | 59% | 36.5% | 68.5% | 39.2% | 14.3% | 69%
Cc1ccc(/C([O-])=C(/C(=S)Nc2ccccc2)[n+]2ccccc2)cc1 | -5.3% | 22% | 7.55% | -22.1% | 18.1% | 13.1%
CC1(C)[C@@H]2CC[C@](C)(O)[C@H]1C2 | 0.45% | -1.05% | -1.65% | 8.5% | -3.15% | 2.3%
NC(N)=NC1NCC(=O)S1 (stereo unspecified) | 0.2% | -5.65% | 4.3% | 4.6% | 7.15% | 21.9%
O=C(N/N=C\c1ccc([N+](=O)[O-])cc1)Nc1ccc2ccccc2c1 | 3.15% | 8.1% | 1.85% | 8.3% | 25.2% | 14.1%
CC(C)(C)C(=O)/C=C(\OB(F)F)C(C)(C)C | 2.25% | -5.2% | -9.15% | 26.9% | -15.8% | 5.25%
CC1(O)C2C3C(I)C4C5C3C1C5C42 (stereo unspecified) | 22.6% | 9.05% | 10.1% | 6.7% | 10.3% | 17.4%
CC1=C(C(=O)Nc2ccc([N+](=O)[O-])cc2)C(c2ccco2)C(C(=O)Nc2ccc([N+](=O)[O-])cc2)=C(C)N1 | 30.2% | 35.5% | 34.4% | 38.2% | 43.5% | 14.9%
O=c1nc(Nc2ccccc2)ccn1C1OC(CO)C(O)C1O (stereo unspecified) | -7.95% | 0.25% | 0.2% | 12% | 7.55% | 5.85%
CC(=O)Nc1cccc(O)c1 | 18.4% | 5.3% | 25.1% | -13.8% | -8.7% | 22.6%
COc1ccc(-c2cc(-c3cc(C)cc(Br)c3O)no2)cc1 | -6.55% | -13.3% | -10.8% | -3.2% | -4.4% | 14.3%
COc1ccc2c(c1)C13CCCC(C)(C(=O)NC1)C3CC2 (stereo unspecified) | -0.15% | -17.6% | -16.3% | 9% | 2.35% | -11.7%

Compound | growth inhibition [1] | growth inhibition [2] | growth inhibition [3] | growth inhibition [4] | growth inhibition [5] | growth inhibition [6]
N#CCCc1c(O)ccc2ccccc12 | 38.6% | 0.6% | 10.1% | -59.9% | 10.5% | 11.6%
C=Cc1ccccc1NC(C(=O)O)c1ccccc1 (stereo unspecified) | 18.8% | -5.05% | -0.8% | 18.6% | 7.2% | 1.35%
O=C(O)CCC(=O)Nc1ccc(Cl)cc1 | 8% | 5.7% | -0.05% | -16.1% | 5.15% | 5.55%
Nc1nnc(-c2ccc(-c3nnc(N)o3)cc2)o1 | -33.6% | -12.9% | -8.55% | -31.1% | 4.05% | -7.25%
CC(O)COC1CCCCC1 (stereo unspecified) | -2.75% | -10.9% | 3.85% | -7.25% | -3.95% | -0.95%
Cc1c(C(=O)CC(=O)C(=O)Nc2cc(Cl)ccc2Cl)[n+](=O)c2ccccc2n1[O-] | -7.35% | 1.9% | -40.2% | 16.2% | 1.1% | 1.65%
O=C(Nc1nc2ccc([N+](=O)[O-])cc2s1)C(=O)C(C(=O)c1ccncc1)C1OC(=O)c2ccccc21 (stereo unspecified) | 24.1% | 9.25% | -19.5% | 39.2% | 49.8% | 27.3%
CC(=O)/C=C\C1CC2C=CC1C2 (stereo unspecified) | -11.6% | -10.2% | 3.65% | 17.1% | -20.4% | 31.6%
O=C(NO)c1ccc(O)c(O)c1 | 2.1% | 14.4% | 5.55% | -8.25% | -8.45% | -39%
COC[C@H]1C(=O)NCC(=O)N2N=CCC[C@H]2C(=O)N(O)[C@H](C)C(=O)O[C@@H](C(C)C)[C@H](NC(=O)[C@@](C)(O)[C@]2(O)CC[C@@H](CC(C)C)[C@H](C)O2)C(=O)N2NCCC[C@@H]2C(=O)N1O | 91.8% (active) | 93.6% (active) | 93.7% (active) | 91.2% (active) | 93.2% (active) | 92.1% (active)
C/C=C1\OC(n2cnc3c(N)ncnc32)C(O)C1O (stereo unspecified) | -0.3% | -11.8% | -14.9% | 2.5% | -16.2% | -1.8%
COc1ccc(Nc2cc[nH]c(=O)c2NC(C)=O)cc1 | 20.7% | 4.9% | 32.3% | 14.7% | 9.75% | 21%
COc1cccc(/C=C/S(=O)(=O)Cc2ccccc2)c1OC | 9.7% | 4.85% | 4.85% | 23.4% | 7.4% | 26.1%
CC(=O)N1CCN(c2ccccc2Cl)CC1 | -10% | -17.2% | -18.4% | -3.45% | -10.6% | -22.7%
CCCCC(NC(=O)OCc1ccccc1)C(=O)NC(Cc1c[nH]c2ccccc12)C(=O)O (stereo unspecified) | 37.6% | 3.9% | 14.7% | 17.8% | 0.4% | 9.25%
Nc1c[nH]c(=S)s1 | 36.9% | 18.8% | 54.7% | 0.9% | 39.6% | 51.2%
C=C(Cl)C(C)(Cl)CCC(Cl)C(C)(C)Cl (stereo unspecified) | 21.9% | 16.4% | 29.6% | 42.5% | 32.2% | 25.3%
Nc1cc2c(O)cc(S(=O)(=O)O)cc2cc1S(=O)(=O)O | -5.9% | 8.15% | 2.35% | 14.1% | 34.2% | -4.3%
C/C(=N\NC(=O)CC(=O)Nc1ccccc1Cl)c1cc2cc(N=Nc3ccccc3Cl)ccc2oc1=O | -17.1% | 0.7% | 13.9% | 4.4% | -4.05% | -13.6%
O=C(CN(Cc1ccccc1)Cc1ccccc1)NC(=O)c1ccccc1 | 4.5% | -7.9% | 8.45% | -36.4% | 9.55% | -10.4%
